# Data taken from PubChem BioAssay (EPA / NIEHS).
# Calls of active or inactive are those of the source. The calls were made as follows: active = hit-call score of the fitted dose curve at least 0.9, where 1 is the maximum; inactive = score below 0.9.
# Read-out: Monocyte Chemoattractant Protein-1 (MCP1), CCL2 (gene 6347)
# Test: BSK_4H_MCP1: BioMAP Diversity Plus: 4H Assay for Monocyte Chemoattractant Protein-1 (MCP1) Biomarker Activity (AID 2283018)
# Details: primary human endothelial cells (HUVEC); actives raise or lower the signal
# Method in brief: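 Readout: MCP-1 ELISA on compound-treated HUVEC, sampled 24 h post-dosing. Baseline and negative control DMSO; bidirectional fit. Overt toxicity checked alongside by sulforhodamine B protein staining at time of biomarker measurement.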
Compound,AC50,outcome
CCCCCCCCCCCC[N+](C)(C)C,16.3 µM (active),
CC[C@H](NC(=O)c1cc(F)ccc1NS(=O)(=O)c1cccc2cccnc12)c1ccccc1,,inactive
Cc1occc1C(=O)Nc1ccc(C(=O)N2CCC(F)(F)/C(=C\C(=O)N3CCC(N4CCCCC4)CC3)c3ccccc32)cc1,,inactive
Cc1cn([C@H]2C[C@H](N=[N+]=[N-])[C@@H](CO)O2)c(=O)[nH]c1=O,,inactive
Oc1ccc2ccccc2c1,,inactive
CC(C)(C)c1csc(-c2cc3cc(OCc4ccccc4CC(=O)O)ccc3o2)n1,22.6 µM (active),
c1ccc2n[nH]nc2c1,,inactive
CC(C)(c1cc(Br)c(O)c(Br)c1)c1cc(Br)c(O)c(Br)c1,26.6 µM (active),
CCN(Cc1cccc(S(=O)(=O)O)c1)c1ccc(C(=C2C=CC(=[N+](CC)Cc3cccc(S(=O)(=O)O)c3)C=C2)c2ccccc2S(=O)(=O)[O-])cc1,,inactive
CCN(Cc1cccnc1)C(=O)c1cccc(Cl)c1[C@]1(C)C(=O)N(Cc2ccc(OC)cc2OC)c2ccc(Cl)cc21,,inactive
C[C@]12CC[C@@H]3c4ccc(O)cc4CC[C@H]3[C@@H]1CCC2=O,,inactive
Cc1cc(F)ccc1-c1cc(N2CC[C@@H](O)[C@H]2CO)ncc1N(C)C(=O)C(C)(C)c1cc(C(F)(F)F)cc(C(F)(F)F)c1,6.91 µM (active),
CCN(CC)C(=O)c1cc(S(=O)(=O)Cc2ccccc2)c(N2CCC(c3ccccc3)CC2)cc1N(CC)CCN(C)C,18.7 µM (active),
CN1C(=O)N(c2ccccc2Br)Cc2cnc(Nc3ccc4c(c3)OCC(CO)O4)nc21 (stereo not given),2.11 µM (active),
COCC(C)OCC(C)OCC(C)O (stereo not given),,inactive
CC1(C)NC(=O)N(c2ccc([N+](=O)[O-])c(C(F)(F)F)c2)C1=O,,inactive
Cc1oc2c(NC(=O)c3c(Cl)cccc3Cl)cccc2c1C(C)(C)O,,inactive

# Read-out: Human Leukocyte Antigen - DR isotype (HLADR), HLA-DRA (gene 3122)
# Test: BSK_3C_HLADR: BioMAP Diversity Plus: 3C Assay for Human Leukocyte Antigen - DR isotype (HLADR) Biomarker Activity (AID 2283019);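 as to outcome: ELISA of cell-surface HLA-DR on HUVEC 24 h after dosing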
# Details: primary human endothelial cells (HUVEC); actives raise or lower the signal
# Method in brief: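 HUVEC monoculture, HLA-DR measured by ELISA 24 h after chemical dosing. Fitted bidirectionally against DMSO baseline; parallel SRB staining assessed cytotoxicity, with 3C proliferation read by SRB at 48 h.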
Compound,AC50,outcome
NC(=O)c1nc(-c2cccc(-c3cc(F)ccc3OCC(F)(F)C(F)(F)F)c2)n[nH]1,22.6 µM (active),
O=C(Nc1ccc(Cl)cc1)Nc1ccc(Cl)c(Cl)c1,1.68 µM (active),
CCCCCCCCCCCC[N+](C)(C)C,15.2 µM (active),
CC[C@H](NC(=O)c1cc(F)ccc1NS(=O)(=O)c1cccc2cccnc12)c1ccccc1,,inactive
O=C=NCCCCCCN=C=O,,inactive
CN(C)C(=O)C1(N2CCCCC2)CCN(CC[C@@]2(c3ccc(Cl)c(Cl)c3)CN(C(=O)c3ccccc3)CCO2)CC1,12.4 µM (active),
CCCCOC(=O)CC(CC(=O)OCCCC)(OC(C)=O)C(=O)OCCCC,,inactive
Clc1ccccc1C(c1ccccc1)(c1ccccc1)n1ccnc1,15.7 µM (active),
Cc1occc1C(=O)Nc1ccc(C(=O)N2CCC(F)(F)/C(=C\C(=O)N3CCC(N4CCCCC4)CC3)c3ccccc32)cc1,,inactive
Cc1cn([C@H]2C[C@H](N=[N+]=[N-])[C@@H](CO)O2)c(=O)[nH]c1=O,,inactive
Oc1ccc2ccccc2c1,,inactive
COc1ccc2cc(S(=O)(=O)N[C@H](CC(=O)N[C@H](Cc3ccc(CN4[C@H](C)CCC[C@@H]4C)cc3)C(=O)N(C)C(C)C)c3ccc4c(c3)OCO4)ccc2c1,24.3 µM (active),
CCCCCCCCCC(=O)O,,inactive
CC(C)(C)c1csc(-c2cc3cc(OCc4ccccc4CC(=O)O)ccc3o2)n1,17.3 µM (active),
CC(C)(C)c1cc(/C=C2\SC(N)=NC2=O)cc(C(C)(C)C)c1O,27.5 µM (active),
CCOC(=O)O[C@H](C)OC(=O)c1ccc2c(c1)cc(C(=O)NC1CCN(C(C)C)CC1)n2Cc1cc(-c2ccc(Cl)s2)on1,7.08 µM (active),
CN(C)c1ccc(C(=C2C=CC(=[N+](C)C)C=C2)c2ccc(N(C)C)cc2)cc1,0.344 µM (active),
O=c1ccc2ccccc2o1,,inactive
c1ccc2n[nH]nc2c1,,inactive
CCCCCCCCOC(=O)c1cc(O)c(O)c(O)c1,15.3 µM (active),
CC(C)(c1cc(Br)c(O)c(Br)c1)c1cc(Br)c(O)c(Br)c1,27.2 µM (active),
CCN(Cc1cccc(S(=O)(=O)O)c1)c1ccc(C(=C2C=CC(=[N+](CC)Cc3cccc(S(=O)(=O)O)c3)C=C2)c2ccccc2S(=O)(=O)[O-])cc1,,inactive
CC[C@@H]1C[C@H](N(Cc2cc(C(F)(F)F)cc(C(F)(F)F)c2)C(C)=O)c2cc(C(F)(F)F)ccc2N1C(=O)OC(C)C,,inactive
